Reference: PubChem BioAssay AID463173 (ICCB-Longwood Screening Facility, Harvard Medical School, 2010)
About 4,300 (8.3%) of roughly 52,000 compounds were called active. The full list was thinned out, with actives kept by preference. A number with no mark means an inactive call. Rule as the data show it: active = survival mostly below about 52% (no sharp cut-off); inactive = mostly above about 56%.

test system: DeltatarO mutant; assay: S. aureus survival, RN4220 and DeltatarO strains – OD600, teichoic acid synthesis inhibitors, primary screen (AID 463173); conditions: S. aureus RN4220 wild type/DeltatarO growth, OD600, 18 h, active compounds read low, screened at 18.75 µg/mL (by protocol)

Point of comparison: `CCOc1ccc(C(=O)CSc2nc3c(c(=O)n(C)c(=O)n3C)n2C(C)C)cc1`, survival 77%. Against it:
- CCc1ccc(NC(=O)Cn2c(=O)n(-c3ccccc3C)c(=O)c3c2c2cc(OC)ccc2n3C)cc1 — lower, 67%
- COc1ccccc1OCC(=O)NC1CC(=O)N(c2ccc3c(c2)OCCO3)C1 (stereo not given) — lower, 67%
- Cc1coc2c(C)c3oc(=O)c(CCC(=O)NCCc4ccccc4F)c(C)c3cc12 — lower, 57%
- O=C1c2[nH]nc(-c3ccccc3O)c2C(c2cccc(Cl)c2)N1Cc1cccnc1 (stereo not given) — lower, 65%
- CC(C)c1ccc(C2c3c(-c4ccccc4O)n[nH]c3C(=O)N2Cc2ccncc2)cc1 (stereo not given) — higher, 88%
- CCCOc1ccc(C2c3c(-c4c(C)cc(C)cc4O)n[nH]c3C(=O)N2CCO)cc1 (stereo not given) — lower, 73%
- COc1cc(C2c3c(-c4ccccc4O)n[nH]c3C(=O)N2CCO)ccc1OCC(C)C (stereo not given) — higher, 99%
- COC(=O)c1ccc(C2c3c(-c4ccccc4O)n[nH]c3C(=O)N2Cc2ccncc2)cc1 (stereo not given) — higher, 90%
- COc1cc(C2c3c(-c4c(C)cc(C)cc4O)n[nH]c3C(=O)N2Cc2ccco2)cc(OC)c1OC (stereo not given) — lower, 67%
- COc1cc(C2c3c(-c4cc(C)ccc4O)n[nH]c3C(=O)N2CCCO)ccc1OCCC(C)C (stereo not given) — lower, 58%
- CC(C)(C)c1ccc(C(=O)NCC(c2cccnc2)N2CCc3ccccc3C2)cc1 (stereo not given) — higher, 98%
- O=C(c1nc(-c2ccc(Cl)cc2)n2c1CCCCC2)N1CCN(c2ccccc2)CC1 — higher, 88%
- COC(=O)c1sc(N2C(=O)c3oc4cc(C)c(C)cc4c(=O)c3C2c2ccccc2F)nc1C (stereo not given) — lower, 70%
- O=c1c2nncn2ccn1-c1ccc(F)c(F)c1 — higher, 90%
- CCN(c1ccccc1)c1nnc(NC(=O)Nc2cccc(C(F)(F)F)c2)s1 — higher, 88%
- Cc1ccccc1-c1nnc(SCC(=O)N(C)C2CCCCC2)o1 — lower, 67%
- COc1ccc(-n2nc3ccc(NC(=O)c4cccc(OCCC(C)C)c4)cc3n2)cc1 — higher, 121%
- CN(C)CCCNc1cn[nH]c(=O)c1Cl — higher, 93%
- O=C(CSc1cn(CC(=O)N2CCOCC2)c2ccccc12)Nc1ccccc1C(F)(F)F — lower, 65%
- COc1ccc(-c2ccc3c(N)c(C(=O)c4ccc(OC)c(OC)c4)sc3n2)cc1 — lower, 52%
- COc1ccc(NC(=O)c2sc3nc(-c4ccc(OC)cc4)cc(C(F)(F)F)c3c2N)cc1 — lower, 56%
- COc1cccc(-c2ccc3c(N)c(C(=O)Nc4cc(C(F)(F)F)ccc4OC)sc3n2)c1 — higher, 89%
- COc1ccc(C(=O)c2sc3nc(-c4ccc(C)cc4)cc(C(F)(F)F)c3c2N)cc1 — higher, 134%
- COc1ccc(-c2ccc3c(N)c(C(=O)NCc4ccc(C)cc4)sc3n2)cc1 — lower, 69%
- COc1cccc(-c2ccc3c(N)c(C(=O)Nc4ccc(C)c(F)c4)sc3n2)c1 — higher, 95%
- COc1ccc(C(=O)c2sc3nc(-c4ccc(F)cc4)ccc3c2N)cc1 — higher, 81%
- COc1ccc(-c2ccc3c(N)c(C(=O)NCc4ccc(Cl)cc4)sc3n2)cc1 — higher, 79%
- CC1C(=O)CCNC1c1ccccc1 (stereo not given) — lower, 65%
- O=C(O)c1ccc(N=NSCCO)cc1 — higher, 79%
- COc1ccc(-n2nc(C(=O)NCCc3cccc(C)c3)c3c4ccccc4n(C)c3c2=O)cc1Cl — higher, 89%
- Cn1c(=O)c2c(nc(SCC(=O)Nc3ccc(OC(F)(F)F)cc3)n2Cc2cccc(C(F)(F)F)c2)n(C)c1=O — higher, 86%
- COc1ccc(Cl)cc1NC(=O)c1sc2nc(-c3ccc(OC)c(OC)c3)ccc2c1N — higher, 124%
- COc1cccc(-c2ccc3c(N)c(C(=O)Nc4ccc(Cl)cc4F)sc3n2)c1 — lower, 59%
- O=S(=O)(c1ccccc1)c1nc(-c2ccccc2F)oc1N1CCOCC1 — lower, 71%
- O=S(=O)(c1ccccc1)c1nc(-c2ccc(Cl)cc2Cl)oc1N1CCCCC1 — higher, 90%
- O=S(=O)(c1ccccc1)c1nc(-c2ccc(Cl)cc2Cl)oc1N1CCCCCC1 — lower, 49%
- O=S(=O)(Nc1ccc(-c2ccc(N3CCCC3)nn2)cc1)c1cc(F)ccc1F — higher, 96%
- Cc1ccc(-c2nc(CS(=O)CC(=O)N3CCN(c4ccccc4)CC3)c(C)o2)cc1 (stereo not given) — lower, 62%
- CC(C)(C)OC(=O)N1CCC(c2c(C(=O)NCc3ccccc3)cnn2-c2cccc(F)c2)CC1 — higher, 108%
- O=C(/C=C\c1ccc2c(c1)OCO2)NC1CC(=O)N(c2ccccc2)C1 (stereo not given) — higher, 134%
- CN(C)c1ccc(NC(=O)CC(NCc2cccnc2)C(=O)O)cc1 (stereo not given) — lower, 76%
- CC(=O)c1cccc(NC(=O)CN2C=NS(=O)(=O)c3ccc(C)cc32)c1 — higher, 89%

In the case of `COc1cc(C2c3c(-c4ccccc4O)n[nH]c3C(=O)N2Cc2ccco2)ccc1OCC(C)C` (stereo not given), the survival is reported as 7% (active).
In the case of `COc1ccc(C2c3c(-c4ccccc4O)n[nH]c3C(=O)N2Cc2ccco2)cc1` (stereo not given), the survival is reported as 1% (active).
With `O=C1c2[nH]nc(-c3ccccc3O)c2C(c2ccc(Cl)cc2)N1Cc1ccco1` (stereo not given) the survival was -1% (active).
For `COc1ccc(C2c3c(-c4c(C)cc(C)cc4O)n[nH]c3C(=O)N2Cc2ccco2)cc1` (stereo not given), the survival was 0% (active).
`COc1cccc(-c2ccc3c(N)c(C(=O)c4ccc(Br)cc4)sc3n2)c1` was tested, and the survival was 28% (active).
For `COc1cccc(-c2ccc3c(N)c(C(=O)c4ccc(F)cc4)sc3n2)c1`, the survival was 17% (active).
For `COc1cccc(C(=O)c2sc3nc(-c4ccccc4)cc(C(F)(F)F)c3c2N)c1`, the survival was 37% (active).
For `COc1cccc(-c2ccc3c(N)c(C(=O)NCc4ccc(Cl)cc4)sc3n2)c1`, the survival was 41% (active).
For `COc1cccc(-c2ccc3c(N)c(C(=O)c4ccc(Cl)cc4)sc3n2)c1`, the survival was 30% (active).
In the case of `O=S(=O)(c1ccccc1)c1nc(-c2ccccc2Cl)oc1N1CCCCCC1`, the survival is reported as 27% (active).
In the case of `Cc1ccc(S(=O)(=O)c2nc(-c3ccccc3Cl)oc2N2CCCCCC2)cc1`, the survival is reported as 25% (active).
With `Cc1ccc(S(=O)(=O)c2nc(-c3ccccc3F)oc2N2CCCCC2)cc1` the survival was 32% (active).
